# From PubChem
# RORg inh – ROR gamma (mouse) transcription inhibition; 5.4% of 310,000 active; AID 2551; Drosophila S2 Gal4-RORgamma UAS-luciferase reporter, 20 h; Potency, µM (doses to about 53.6 µM), for the others: at the top dose activity change, negative = inhibition, most hits filed as inhibitors; note: potency is the fitted concentration of half-maximal effect; % is set by controls: 0 for no effect and ±100 for the full control effect; nearly all actives have a fitted effect of over 60% in size
# Target sequence (P51450 whole entry, looked up, the tested form may be a part): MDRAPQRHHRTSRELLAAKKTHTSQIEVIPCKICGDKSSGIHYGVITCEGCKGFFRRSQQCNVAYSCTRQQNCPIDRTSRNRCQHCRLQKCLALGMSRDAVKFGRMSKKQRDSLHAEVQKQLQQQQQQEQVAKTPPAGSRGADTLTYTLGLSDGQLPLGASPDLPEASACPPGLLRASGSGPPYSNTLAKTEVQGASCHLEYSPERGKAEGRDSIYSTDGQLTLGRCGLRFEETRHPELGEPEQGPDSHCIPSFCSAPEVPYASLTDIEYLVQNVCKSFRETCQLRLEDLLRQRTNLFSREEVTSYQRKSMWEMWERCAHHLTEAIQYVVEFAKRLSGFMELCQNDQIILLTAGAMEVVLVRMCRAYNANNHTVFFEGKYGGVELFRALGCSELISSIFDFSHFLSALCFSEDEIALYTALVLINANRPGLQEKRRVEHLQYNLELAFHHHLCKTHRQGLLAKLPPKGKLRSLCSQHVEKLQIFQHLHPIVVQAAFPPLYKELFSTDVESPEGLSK
#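 Drosophila Schneider cells stably carrying a metallothionein-driven Gal4 DBD–ROR gamma fusion and a UAS-Photinus luciferase reporter were exposed to compound for 1 hr, then induced with copper sulfate (700 uM final) for 20 hr at ambient temperature before luminescence reading.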
# ELG1 DNA repair – blocks ELG1-dependent DNA repair in HEK293T cells; HEK293T ELG1-luciferase reporter, luminescence, 16 h; DNA damage induced by 5-fluorouridine; Potency, µM (highest dose often 46.1 µM), for inactives: at the top dose activity change, negative = inhibition, usual class: inhibitors; 2.3% of 330,000 active; note: potency is the fitted concentration of half-maximal effect; % is set by controls: 0 for no effect and ±100 for the full control effect; nearly all actives have a fitted effect of over 55% in size
#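 DMSO vehicle served as the neutral condition. Each well held 2,000 cells given 5-fluorouridine plus compound; after 16 hr at 37 °C/5% CO2, ONE-Glo was added and luciferase measured 30 min later.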
# VP16 counter – Gal4-VP16 reporter inhibition counter-screen. Potency, µM (highest dose often 53.6 µM), for the others: at the top dose activity, negative = inhibition, actives largely listed as inhibitors. AID 2546. 3.5% of 310,000 active. Drosophila S2 Gal4-VP16 UAS-luciferase, luminescence, 20 h;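 note: Gal4-VP16 expression switched on by copper sulfate through the metallothionein promoter; potency is the fitted concentration of half-maximal effect; % is set by controls: 0 for no effect and ±100 for the full control effect; nearly all actives have a fitted effect of over 50% in size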
# Giardia kill – kills Giardia lamblia; Giardia lamblia trophozoite viability; activity change, % at 7.66 µM, hits read low; 0.15% of 340,000 active; in the data active = activity change below about -80%; inconclusive = between about -30% and that limit;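 note: parasites exposed to compound for two days anaerobically before the ATP read; % is set by controls: 0 for no effect and ±100 for the full control effect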
#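 Viability, read as ATP luminescence: trophozoites at 100 cells/well, compound added, 48 hrs anaerobic at 37 deg C, then 15-30 min room-temperature development before reading.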
# p53 reactivation – re-activators of mutant p53 | H1299 p53-A138V BP100-luciferase reporter, luminescence, 24 h | 0.063% of 320,000 active | AID 504706 | Potency, µM (highest dose often 92.2 µM), for the others: at the highest dose activity change, positive = activation, most hits filed as activators; note: potency is the fitted concentration of half-maximal effect; % of control where 0% means no effect; nearly all actives have a fitted effect of over 45% in size
#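 p53-null H1299 cells stably carrying temperature-sensitive p53-A138V and a BP100-luciferase reporter were pinned with compounds (4-point, 1:5 series) and held 24 hrs at 37 deg C. Luminescence was read 10 min after detection reagent.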
# BRCA1 expr up – activators of BRCA1 expression. MCF7-BRCA1-FFLuc reporter, luminescence, 48 h; response scale: scaled: vehicle 0%, 10 µM genistein 100%. Potency, µM (doses to about 46.1 µM), for the others: at the top dose activation, most hits filed as activators. 1.1% of 380,000 active. AID 624202; note: potency is the fitted concentration of half-maximal effect; nearly all actives have a fitted effect of over 80% in size
#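 Reporter cells (MCF7, BRCA1 promoter-firefly luciferase) received library compounds across a concentration series for 48 h. End-point luminescence was measured and concentration-effect curves derived after normalization.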
# The depositor's hits bear a star; ? = inconclusive; . = no result shown; [ ] = dose if it differs, or a comment. Most compounds without a hit are left out; they make up all but 7.6% or so of the library. Unless noted, calls come from the whole dose curve; as a rule, active = well fitted curve in the direction sought with a large enough effect; inconclusive = small, poorly fitted or top-dose-only effect, or another doubt; inactive = no such curve, though single readings can be large; an effect the other way counts as inactive or inconclusive.
SMILES,RORg inh,ELG1 DNA repair,VP16 counter,Giardia kill,p53 reactivation,BRCA1 expr up
N#Cc1ccc(-c2csc(NNC(=O)c3ccc(Br)cc3)n2)cc1,5µM*,?,?,-7,5%,-62%
COCCCNC(=S)N1CCN(c2ccccc2)CC1,24%,-13%,24%,10,1%,-20%
CC1=CC(C)(C)n2c(O)c(N=NC(N)=S)c3c(C)ccc1c32,4.5µM*,4%,2.5µM*,20,3%,-18%
Cc1cc(C(=O)Nc2nnc(C3CCCCC3)s2)no1,20µM*,.,2%,4,.,1%
O=C(N/N=C\c1c[nH]c2ccccc12)c1ccc(O)cc1,6.3µM*,19%,-17%,-2,6%,-6%
CC(=O)c1cc(NC(=O)c2ccccc2)c(=O)oc1C,11µM*,?,2.5µM*,9,13%,-60%
CCn1c(SCC(=O)Nc2nc(C)c(C(=O)OC)s2)nnc1C(C)C,1%[10 µM],-1%,-1%,16,4%,-18%
Cc1c(NC(=O)COC(=O)c2cc(-c3ccc(-c4ccccc4)cc3)nc3ccccc23)c(=O)n(-c2ccccc2)n1C,-11%,?,-26%,?,?,105%
COc1cccc(NC(=O)CN(C)C(C)C(=O)N2CCCC2)c1 (stereo not given),.,16%,.,?,2%,0%
COc1ccc(-c2ccc(/C=C3/C(=N)N4C=CSC4=NC3=O)o2)c([N+](=O)[O-])c1,2.5µM*,?,3.5µM*,3,-11%,-24%
CCN1CCc2nc(NC(=O)Cc3ccc4c(c3)OCCO4)sc2C1,-5%,9%,5%,-5,0%,7%
O=C(c1cc2nc(-c3ccco3)cc(C(F)(F)F)n2n1)N1CCN(c2ccccc2)CC1,?,?,0%,7,-14%,-7%
CCOc1ccc(NC(=O)Nc2cc(OCC(F)(F)F)cc(OCC(F)(F)F)c2)cc1,?,?,-26%,11,-2%,-7%
O=C(NC(=S)Nc1ccc(S(=O)(=O)N2CCCC2)cc1)c1cccs1,4.5µM*,?,13µM*,-15,-5%,-24%
CCOc1ccc(-n2c(-c3ccccc3)c[nH]c2=S)cc1,2µM*,-1%,5.6µM*,-9,2%,1%
CCCCn1nnnc1-c1nc2ccccc2[nH]c1=O,.,.,.,.,.,-2%
CC1CCN(c2nc3ccc(C(=O)O)cc3s2)CC1,0.89µM*,?,1.4µM*,-29,-55%,?
CCN1CCN(C(=O)c2cc(S(=O)(=O)N3CCCCC3)ccc2Cl)CC1,3%,1%,4%,-3,19%,-12%
CC(=O)Nc1nc(=O)c2ccccc2s1,?,?,?,27,-7%,3%
CN(C)n1cccc1/C=C(\C#N)S(=O)(=O)c1ccc(Cl)cc1,?,-10%,-10%,2,-1%,-1%
COc1ccc(CNC(=O)c2ccc(N(C)S(=O)(=O)c3ccc(C)cc3)cc2)cc1,-11%,21µM*,-1%,-2,-31%,-45%
Cn1ccnc1-c1nc2ccccc2[nH]c1=O,3.5µM*,14%,3.5µM*,-15,?,-25%
CC(C)(C)c1ccc(C(=O)/C=C2\NC(=O)CS2)cc1,3.2µM*,?,10µM*,?,-1%,2%
COC(=O)c1ccc(NC(=S)NCCc2ccccc2)cc1,?,-14%,-3%,16,11%,-2%
COC(=O)c1ccc(C(NC(=O)OCc2ccccc2)/C(=C/[C@@H](C)C(=O)Nc2ccccc2)c2cccnc2)cc1 (stereo not given in full),9%,.,-4%,.,.,.
SMILES,RORg inh,ELG1 DNA repair,VP16 counter,Giardia kill,p53 reactivation,BRCA1 expr up
C=CCN1c2ccccc2[C@]23C[C@@H](C(=O)OC)N(C(C)=O)C2=NC(C(=O)OC)=C(C(=O)OC)[C@H]13,1%,27%,1%,8,-3%,0%
CCOc1cc(C(=O)Nc2cnccn2)cc(OCC)c1OCC,50%,?,-6%,7,-1%,-92%
Cc1ccc(C2CC2c2n[nH]c(=S)n2-c2cccc(C)c2)cc1 (stereo not given),3.2µM*,1%,6.3µM*,-12,3%,-26%
Cc1cccc(/C=N/NC(=O)c2cccc(Cl)c2)n1,7.1µM*,9%,11µM*,-4,21%,8%
O=C(/C=C/c1ccccc1)NC(=S)N1CCSCC1,7.9µM*,13%,10µM*,0,-1%,17%
COc1cccc(/C=N/Nc2nnc(C)n2N)c1O,2.2µM*,-3%,3.2µM*,3,?,-43%
O=C(N/N=C1\CCCc2ccccc21)c1ccccc1Cl,7%,?,6%,3,12%,10µM*
N#CCCn1cc(C(=O)Nc2ccc(C(=O)O)cc2)c(-c2ccc([N+](=O)[O-])cc2)n1,4%,-15%,-2%,12,-5%,-19%
CC(=O)Nc1ccc2nc(-c3cccs3)[nH]c2c1,-27%,?,-9%,-11,?,6.3µM*
S=C(c1cn(CCOc2ccccc2)c2ccccc12)N1CCCC1,7.1µM*,5%,-2%[0.365 µM],7,30%,-19%
CN1CCN(C2=C(Cl)C(=O)N(Cc3ccccc3)C2=O)CC1,15%,-14%,1%,-4,20µM*,10%
Cc1nnc(SCC(=O)N(CC(C)C)C2CCS(=O)(=O)C2)n1N (stereo not given),.,26%,.,9,20%,9%
CCOC(=O)[C@]12CCC=C1N(CCC1=CCCCC1)C(=O)[C@H](CC(=O)N1CCSCC1)C2,.,.,.,.,.,-4%
Nc1c(Cl)cc(C2=NCCn3c2c2ccccc2[n+]3[O-])cc1Cl,.,-7%,.,?,6%,-10%
CCOC(=O)c1sc(NC(=O)C2CC(=O)N(c3ccccc3C)C2)nc1C (stereo not given),38%,-1%,3%,18,-2%,1%
CCN(CC)S(=O)(=O)c1ccc(N2CCOCC2)c(NC(=O)c2c3c(nc4ccccc24)CCC3)c1,-5%,13µM*,-4%,10,-8%,-46%
Cc1csc(NC(=O)c2cccs2)n1,18%,?,-8%,-2,?,?
COc1ccc([C@]23Cc4cc(OC)c(OC)cc4C(O2)C2=C(CCCC2=O)O3)cc1,7%[10 µM],.,-1%[10 µM],.,.,.
COc1ccc(-n2nc(C(=O)NCC(=O)NC3CCCCCC3)c3ccccc3c2=O)cc1OC,10%,18µM*,4%,6,2%,-10%
Cc1ncsc1CCOC(=O)c1ccc(N2CCOCC2)c([N+](=O)[O-])c1,?,?,4µM*,-7,-2%,4%
